Measurements: PubChem BioAssay (NCI)
This is part of a sample that, as a whole, favours compounds with a hit. Of some 79,000 tested, about 15% had one in any assay. Unmarked numbers belong to inactive results. No stated cut-off is given here; in the data, active means growth inhibition above about 70%; inactive means the rest.

Assay: NCI Yeast Anticancer Drug Screen. Data for the rad50 strain (AID 155);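 further: 0% = growth of vehicle-only cultures of the same strain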
Details: S. cerevisiae rad50 strain growth inhibition; at 50.0 µM; active compounds read high
In short: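 A DNA repair-deficient yeast mutant serves as the test organism; compound-induced growth inhibition is calculated against vehicle-treated cells.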

Row | Compound | growth inhibition [%]
1 | COc1ccc2ccccc2c1/C=N/N1CCCCC1 | 32.3
2 | O=c1oc(-c2ccccc2)nc2cc(Cl)ccc12 | -0.3
3 | COc1cc(/C=C2\CN(C)C(=O)C2=O)ccc1O | -11.7
4 | CCOC(=O)CC(=O)c1ccc(C)cc1 | -13.6
5 | Cc1ccccc1CC1c2[nH]c3ccccc3c2CCN1C (configuration not stated) | -9.95
6 | NC(=O)c1ccccc1OCC(O)CO (configuration not stated) | -7.6
7 | CCOC(=O)CCc1ccc(O)c(O)c1 | 4.9
8 | CC(CN1CCCC1)C(O)(Cc1ccccc1)c1ccccc1 (configuration not stated) | -0.05
9 | Cc1cccc(C2NC(=O)c3ccccc3N2)c1 (configuration not stated) | 9.35
10 | O=[N+]([O-])c1cccc(S(=O)(=O)OCCOc2ccccc2)c1 | 30.7
11 | CCOC(=O)c1c(N)sc2c1CCN(Cc1ccccc1)C2 | 39.4
12 | CS(=O)(=O)c1ccc(NN)c([N+](=O)[O-])c1 (tested in a mixture with another compound) | -25.7
13 | Cc1ccc(CNc2cccc([N+](=O)[O-])c2)cc1 | 8.6
14 | Cc1cccc(NNC(=S)Nc2ccccc2)c1 | 18.1
15 | ClCCOC(OCCCl)OCCCl | -7.4
16 | N#C/C(=C1C=C/C(=N/O)C(Br)=C/1)c1ccccc1 | 50.1
17 | O=C1c2ccccc2C(=O)N1/N=C/c1ccc2c(c1)OCO2 | 22.5
18 | COc1ccc(-c2coc3ccc4ccccc4c3c2=O)cc1OC | 16
19 | CCCCN1CCNCC1 | 10.1

Row | Compound | growth inhibition [%]
20 | O=[N+]([O-])c1ccc2nc3c(nc2c1)-c1cccc2cccc-3c12 | 2.15
21 | CCCOC(=O)C(=O)C(C#N)c1ccccc1 (configuration not stated) | 21.1
22 | CC(=O)Nc1ccc(/C=C/C(=O)c2ccc(Cl)cc2)cc1 | 18.2
23 | O=C(CN1CCOCC1)Nc1cccc(C(F)(F)F)c1 | -33.7
24 | Cc1ccccc1Nc1n[nH]c(=S)s1 | 46.1
25 | CCOC(=O)NC(C)(C)CN(C(=O)OCC)C(C)(C)CO | 3.5
26 | COc1cc(C2N(c3ccccc3)CCN2c2ccccc2)cc(OC)c1OC | 59
27 | CC(C)c1nc(-c2ccccc2)c(-c2ccccc2)[nH]1 | 43.2
28 | COc1ccc(-c2cc(=O)c3c(O)cccc3o2)cc1 | 2.65
29 | COc1ccc(/C(C#N)=C2C=C(Cl)/C(=N/O)C=C/2Cl)cc1 | -6.55
30 | C[N+]12OC3CC1C1OC1C2C3 (configuration not stated) | -4.55
31 | Cc1ccc(-c2nc3cc(Cl)ccc3c(=O)o2)cc1 | 14.6
32 | COc1cccc(N2C(=O)CSC2=S)c1 | 32.7
33 | COc1cccc(CNc2ccc(SC)cc2)c1OC | 10.2
34 | ClCCCC1(CCCCl)OCCO1 | -21.3
35 | CCOC(=O)c1sc(N)c(C(=O)OCC)c1C | -38.2
36 | O=C1NC(C2CC3C=CC2C3)Nc2ccccc21 (configuration not stated) | 6.75
37 | CCN(CC)c1cc(C(C)(C)C)cc(C(C)(C)C)c1 | 0.45
